This passage reports Inhibition results from ChEMBL document CHEMBL1157539, “Thousands of chemical starting points for antimalarial lead identification” (Nature, 2010).

Molecules are shown by their SMILES.

The test system of the test is HepG2. Kind of test: GSK_TCMDC: Percent inhibition of human HepG2 cell line. Test compounds present at 10uM. Format: functional.
As usually defined, the Inhibition is the change of the read-out against control, counted positive when it falls. Read a low Inhibition as a response near the control. Regarding `CCCNc1ccc2nccc(CCN3CCC(NCc4ccc5c(c4)NC(=O)CS5)CC3)c2n1.Cl`, the Inhibition is recorded as 0%.

Regarding `CNS(=O)(=O)c1ccc2c(c1)nc(C1CCN(CC3CCC(NC(=O)/C=C/c4ccc(Cl)c(Cl)c4)CC3)CC1)n2C` (stereo not given), the Inhibition came to 5%.

The compound `CCC[C@@H]([C@@H](CC1CCCCC1)C(=O)NC(C(=O)Nc1nccs1)C(CC)c1ccccc1)N(O)C=O` (stereo not given in full) yielded an Inhibition of 50%.

As to `Cc1cc(C=C2SC(=Nc3ccccc3)N(C3CCCC3)C2=O)c(C)n1-c1ccc(Cl)cc1`, the Inhibition is listed as 0%.

With `Cn1nc(-c2cccc(CNCc3ccccc3)c2)c2cnc(NC3CCCC3)nc21`, the Inhibition came out at 5%.

`CCCN(Cc1ccc(OCC)cc1)Cc1cc(=O)c2cc(Cl)ccc2[nH]1` displayed an Inhibition of 47%.

`COc1cc2nc(NCCc3ccccc3)nc(NCc3cnn(C)c3C)c2cc1OC` returned an Inhibition of 13%.

Compound `CC(=O)c1ccc(S(=O)(=O)N2CCC(C(=O)Nc3ccccc3N3CCCC3)CC2)cc1` returned an Inhibition of 0%.

Compound `CN1CCCN(Cc2ccc(-c3ccc(NC(=O)c4cccc(C#N)c4)cc3)cc2)CC1.O=C(O)C(F)(F)F` came in with an Inhibition of 46%.

On to `Clc1ccc2c(NCc3ccc4c(c3)OCO4)ccnc2c1`, for which the Inhibition worked out at 6%.

Regarding `COc1ccc2ccccc2c1CNCCCCCCNCc1c(OC)ccc2ccccc12.Cl`, the Inhibition was determined as 99%.

`CC1CN(Cc2ccc(C#N)cc2)CCN1c1ccc(NC(=O)c2cccs2)cc1.O=C(O)C(F)(F)F` (stereo not given): the Inhibition is recorded as 8%.

In turn, `COc1cccc(CNC(=O)[C@@H]2CN(C(=O)c3ccccc3)CCN2)c1.O=C(O)C(F)(F)F` displayed an Inhibition of 4%.

In the case of `Cc1cc(CN2C(=O)C(c3ccccc3)(c3ccccc3)N=C2N)c(C(F)(F)F)o1`, the Inhibition came to 11%.

Take `CC(C)C[C@@H](NC(=O)NC1CCC(CCN2C3CCC2CC(OC(=O)C(CO)c2ccccc2)C3)CC1)C(O)(c1ccccc1)c1ccccc1` (stereo not given in full): the Inhibition amounted to 21%.

`Cc1cc(=NN=Cc2ccc(Cl)cc2)c2ccccc2[nH]1` yielded an Inhibition of 5%.

In turn, `CCCCCCCN1CC[C@@H](CCCc2ccnc3ccc(OCCCCN/C(N)=N/O)cc23)[C@@H](CC)C1.O=C(O)C(=O)O` displayed an Inhibition of 27%.

The compound `Br.CCOC(=O)c1cc(Cl)ccc1OCCCON1C(=N)N=C(N)NC1(C)C` came in with an Inhibition of 69%.

As to `Cc1cc(N(C)C)nc(Nc2ccc(NC(=O)Nc3ccccc3)cc2)n1`, the Inhibition is given as 10%.

`C[C@@H](COc1ccccc1)NCC(O)c1ccc([N+](=O)[O-])c(OCc2ccccc2)c1` (stereo not given in full): the Inhibition turned out to be 5%.

Regarding `Cc1cc(N[C@@H](Cc2ccccc2)C(=O)Nc2ccccc2)nc(NCCc2ccc(F)cc2)n1.O=C(O)C(F)(F)F`, the Inhibition is given as 26%.

For `C=CCc1cc(Cc2cnc(N)nc2N)c2ccc(C)nc2c1OC`, the Inhibition is recorded as 11%.

The compound `CC(C)(C)c1ccc(CN2CCC(CNC(=O)c3cc(-c4ccccc4Cl)cs3)C2)cc1.O=C(O)C(F)(F)F` (stereo not given) registered an Inhibition of 33%.

`COc1cc(C2CCN(CCCCNC(=O)c3ccc(NC(=O)c4cc(C(F)(F)F)cc(C(F)(F)F)c4)cc3)CC2)ccc1OC(C)C`: the Inhibition came out at 21%.

Consider `NC1=NC(c2ccccc2)(c2cccc(O)c2)C(=O)N1CCCc1ccccc1` (stereo not given), for which the Inhibition amounted to 0%.

For `COc1cc(NCCCCNc2ccc(Cl)c(Cl)c2)nc2ccccc12`, the Inhibition was 22%.

For the compound `N#Cc1cncc(-c2nc3c(N4CCC(Cc5ccccc5)CC4)cccc3n2C2CCNC2)c1.O=C(O)C(F)(F)F` (stereo not given), the Inhibition is on record as 5%.

Compound `Cc1cc(Nc2cccc(C#N)c2)nc(Nc2ccccc2C)n1` registered an Inhibition of 10%.

Compound `N#Cc1ccc(N/C(=N\c2ccccc2Br)N(C2CCCCC2)C2CCCCC2)c(O)c1` gave an Inhibition of 4%.

For `CC(=O)Nc1ccc2[nH]cc(C3CCN(CC4CCN(C(=O)/C=C/c5ccc(Cl)c(Cl)c5)CC4)CC3)c2n1`, the Inhibition is reported as 21%.

As to `c1cc(-c2nc3ccccc3[nH]2)nc(-c2nc3ccccc3[nH]2)c1`, the Inhibition turned out to be 7%.

Regarding `CCCNCCc1ccc(NS(=O)(=O)c2cccc(-c3ccc(Cl)cc3)c2)cc1.Cl`, the Inhibition was 36%.

The compound `COc1cc(NC(=O)Nc2cccc3ccccc23)c(OC)cc1Cl` yielded an Inhibition of 0%.

As for `Cl.NC(=O)c1cccc(Nc2nccc(Nc3ccc4[nH]c(-c5ccccc5)cc4c3)n2)c1`, the Inhibition worked out at 28%.

In the case of `Cc1cc(C(=O)CN2C(=O)NC(C)(c3ccc4ccccc4c3)C2=O)c(C)n1Cc1ccco1` (stereo not given), the Inhibition was 12%.

In turn, `Cc1cccc(-c2nc3cc(NC(=O)c4ccc([N+](=O)[O-])o4)ccc3o2)c1` yielded an Inhibition of 8%.

`CN1CCN(CCCN(Cc2cccc(-c3cccc(CNC4CCCC4)c3)c2)C(=O)CCC2CCCC2)CC1.O=C(O)C(F)(F)F`: the Inhibition amounted to 35%.

Regarding `COC(=O)c1cccc(C#CCCOCCCCCCNC[C@H](O)c2cc(Cl)c(N)c(Cl)c2)c1`, the Inhibition is recorded as 12%.

For the compound `COc1ccccc1Nc1nc(C)cc(NCc2ccc(-n3ccnc3)cc2)n1`, the Inhibition was found to be 5%.

Compound `COc1ccc2cc(-c3nc(-c4c(Cl)cccc4Cl)[nH]c3-c3ccnc(NCCCN4CCCCC4C)c3)ccc2c1.O=C(O)C(F)(F)F` (stereo not given) showed an Inhibition of 19%.
